Screening data: PubChem BioAssay, National Center for Advancing Translational Sciences (NCATS)
Rows were chosen to be rich in hits. Some 7.9% of all compounds tested hit in one or more screens of this group.
HCV inhibitor = qHTS Assay for Inhibitors of Hepatitis C Virus (HCV); hit rate 3.4% among 340,000; Huh7.5.1 HCVcc-Cre infection, luciferase reporter, 44 h; AID 651820, 2012; Potency, µM (top dose mostly 41.8 µM), without a hit: at the top dose activity change, negative = inhibition, usual class: inhibitors; active = well fitted inhibition curve with a large enough effect; inconclusive = small, poorly fitted or top-dose-only effect, or another doubt; inactive = no such curve, though single readings can be large or run the other way; also: potency is read from the fitted curve at half-maximal effect
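Infectious HCVcc-Cre (~0.5 moi) was added to cells just after compound, with cells seeded 4 h earlier at 1,000 per well. Luciferase activity after 44 h culture reported infection; substrate was incubated 15 min at room temperature before reading.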
HCMV inh = qHTS Assay for inhibitors of the human cytomegalovirus (HCMV) | HFF cells, HCMV-luciferase reporter, 72 h; stronger effect = lower value | activity change, negative = inhibition, % at 57.5 µM | hit rate 4.5% among 410,000; in the data active = activity change below about -60%; inconclusive = no clear call, values can overlap the other calls; inactive = above about -39%
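Cell-based, HFFs, 1000 cells/well, 16 h 37C; cpds in DMSO + HCMV-luc, MOI 1 PFU/cell; 72 h 37C; OneGlo luminescence after 5 min RT; norm. to buffer vs Salinomycin 10uM.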
FMDV antiviral = High Throughput Screening for Foot and Mouth Disease Virus Antivirals; FMDV antiviral cell-based qHTS; Potency, µM (doses to about 57.9 µM), for inactives: at the highest dose activity change, negative = inhibition, hits mostly inhibitors; hit rate 1.2% among 410,000; AID 1159524, 2015; calls by dose curve; tested in HEK293T cells; also: read-out not given here; potency is read from the fitted curve at half-maximal effect; nearly all actives have a fitted effect of over 45% in size
LASV entry inh = qHTS for Inhibitors of binding or entry into cells for Lassa Virus; Potency, µM (titrated, usually from 37.9 µM), for inactives: top-dose activity change, negative = inhibition, most hits filed as inhibitors; Lassa virus pseudotype entry inhibition, cell reporter; hit rate 1.2% among 300,000; calls by dose curve; tested in HEK293 cells; also: potency is read from the fitted curve at half-maximal effect; nearly all actives have a fitted effect of over 50% in size
MARV entry inh = qHTS for inhibitors of binding or entry into cells for Marburg Virus; Marburg virus pseudotyped entry inhibition, cell reporter; Potency, µM (top dose mostly 37.8 µM), inactives show at the highest dose activity change, negative = inhibition, hits mostly inhibitors; hit rate 1.8% among 300,000; calls by dose curve; tested in HEK293 cells; also: potency is read from the fitted curve at half-maximal effect
* = called active by the depositor; ? = inconclusive; . = no result given; [ ] = another dose, or the depositor's remark. % is scaled to controls: 0 for no effect and ±100 for the full control effect.

SMILES | HCV inhibitor | HCMV inh | FMDV antiviral | LASV entry inh | MARV entry inh
COc1ccc(-n2ncc(C(=O)N3CCN(Cc4ccccc4)CC3)c2C2CCN(C(=O)OC(C)(C)C)CC2)cc1 | . | 0 | -13% | ? | .
Cc1cc(C)n([C@@H]2CCCC[C@H]2OC(=O)c2ccccc2)n1 | . | . | . | . | -7%[46.1 µM]
Cc1ccc(CNC(=O)c2nc(S(=O)(=O)Cc3ccc(C)cc3)ncc2Cl)cc1 | . | 19 | -50% | ? | ?
COc1cc(OC)cc(C(=O)NC(=S)NNC(=O)c2cnccn2)c1 | ? | -89* | -1% | ? | ?
O=C(CSC(=S)N1CCCC1)c1cc(Br)cc(Br)c1O | 13µM* | ? | -15% | -37% | ?
S=c1[nH]nc(-c2ccc(Cl)cc2Cl)n1-c1ccc2c(c1)OCCO2 | 7% | 5 | 29% | ? | 11%
COc1ccc(-c2csc(NC(=O)C3CCN(c4ncnc5sc(C)c(C)c45)CC3)n2)cc1OC | 2.5µM* | -100* | 8.9µM* | 2µM* | 4µM*
COc1ccc(NS(=O)(=O)c2ccc3nc(COc4cccc5ccccc45)[nH]c3c2)cc1 | ? | -79* | -20% | ? | 15µM*
COc1cc(/C=C2\SC(=S)N(CCC(=O)Nc3ccccc3O)C2=O)cc(OC)c1OC | ? | -69* | ? | . | .
COc1ccc(/C=C2\C(=O)N(c3c(Cl)cc(Cl)cc3Cl)N=C2NC(=O)c2cccc([N+](=O)[O-])c2)cc1 | -23% | . | 11µM* | 23% | 0%
COc1ccc2[nH]c(C)c(C(=O)CN3C[C@@H](C)O[C@@H](C)C3)c2c1 | . | . | . | . | -1%
CCC1CCCCN1C(=O)COc1ccc(N(C)S(=O)(=O)c2ccc(C)cc2)cc1 (stereo not drawn) | 10µM* | -27 | ? | . | .
Cc1ccc(S(=O)(=O)N2CCOCC2)cc1NC(=O)CN1CCN(c2ccc(O)cc2)CC1 | 19% | -61* | ? | -5% | -24%
COc1cccc(/C=C2\SC(=S)N(CCCC(=O)Nc3cccc(C(=O)O)c3)C2=O)c1 | . | . | 7% | . | .
COc1ccc(N=C2SCC(c3ccc(C)cc3)=NN2CCO)cc1 | -7% | 36 | -12% | ? | ?
CC(C)(C)NC(=O)C(c1ccco1)N(C(=O)Cn1nnc(-c2ccc(F)cc2)n1)c1cccc(F)c1 (stereo not drawn) | ? | 13 | 12% | -3% | -5%
COc1ccc(-c2sc3ccc(N4CCOCC4)cc3c2C#CCCO)cc1 | 4µM* | 37 | ? | . | .
O=C(/C=C/c1ccc(Cl)cc1)Nc1ccc(CN2CCOCC2)cc1 | ? | -89* | ? | -24%[46.1 µM] | ?
NC(=S)N/N=C/c1ccccc1OCCSc1ccc(Cl)cc1 | ? | -69* | 35µM* | 3.7µM* | ?
CCOC(=O)Nc1nc(-c2ccccc2)c(C(=O)c2ccc(Cl)cc2)s1 | ? | -67* | -18% | ? | ?
CN1CCN(S(=O)(=O)c2cccc(C(=O)N(c3ccccn3)C3CCCCC3)c2)CC1 | -3% | 18 | -1% | 5% | -10%
O=C(CSc1nc(C2CC2)nc2ccccc12)N1CCCCC1 | -21% | -11 | -15% | -30%[46.1 µM] | ?
Cc1cccc(N2CCN(c3ncnc4c3nc3n4CCCCC3)CC2)c1C | . | -28 | -14% | -16%[46.1 µM] | .
CCC(C)Sc1ccc([C@@H]2[C@@H]3C(=O)N(CC)C(=O)[C@@H]3[C@]3(C(=O)OC)CCCCN23)cc1OC (stereo partly drawn) | 11µM* | 14 | -24% | . | .
Cc1nc(SCC(=O)Nc2ccc(Br)cc2)[nH]c(=O)c1Cc1ccccc1 | . | 4 | -23% | 2%[46.1 µM] | 2%[46.1 µM]
SMILES | HCV inhibitor | HCMV inh | FMDV antiviral | LASV entry inh | MARV entry inh
N#CCn1c(CCl)nc2ccccc2c1=O | 4% | -34 | 7.9µM* | . | .
CCN1CCN(Cc2nc3cc(NC(=O)c4ccccc4[N+](=O)[O-])ccc3n2CC)CC1 | . | -29 | 1% | 0%[46.1 µM] | -14%[46.1 µM]
O=C1[C@H]2[C@@H]3[C@@H](O)[C@H](O)CC(=NOCc4ccccc4)[C@@H]3CC[C@H]2C(=O)N1C1CCCCC1 | . | . | . | -8%[14.3 µM] | -14%[14.2 µM]
COc1ccc(CC2(CO)CCN(CC3=Cc4cc(Cl)ccc4OC3)CC2)cc1 | 4.5µM* | ? | ? | ? | ?
COC(=O)C1=C2C=CCCN2C(=O)NC1c1ccccc1 (stereo not drawn) | . | . | . | . | -17%[14.2 µM]
CCN1CCN(CCCNC(=O)Cn2nc(C)n3c(cc4cc(C)ccc43)c2=O)CC1 | . | -19 | -12% | . | -13%[46.1 µM]
O=[N+]([O-])c1cccnc1N1CCN(c2ccccc2F)CC1 | 15% | -61* | 0% | -10% | 8%
Brc1ccc(CSc2ccc3nnc(-c4cccnc4)n3n2)cc1 | ? | 29 | 32µM* | ? | ?
